The whole screen tested about 310,000 compounds, of which about 14,000 (4.5%) showed an effect of 50% or more. Effects have a minus sign here. Shown is part of a subset that was picked to be rich in strong results.
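Further: peak tail current of the secondary pulse compared with the same well before compound.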

The target in the test is human ether-à-go-go-related gene (hERG) potassium channel (human, UniProt Q12809). In words: primary screen, population patch clamp on CHO cells stably expressing hERG; higher = less effect of the substance.
human ether-à-go-go-related gene (hERG) potassium channel, sequence (Q12809 whole entry, looked up): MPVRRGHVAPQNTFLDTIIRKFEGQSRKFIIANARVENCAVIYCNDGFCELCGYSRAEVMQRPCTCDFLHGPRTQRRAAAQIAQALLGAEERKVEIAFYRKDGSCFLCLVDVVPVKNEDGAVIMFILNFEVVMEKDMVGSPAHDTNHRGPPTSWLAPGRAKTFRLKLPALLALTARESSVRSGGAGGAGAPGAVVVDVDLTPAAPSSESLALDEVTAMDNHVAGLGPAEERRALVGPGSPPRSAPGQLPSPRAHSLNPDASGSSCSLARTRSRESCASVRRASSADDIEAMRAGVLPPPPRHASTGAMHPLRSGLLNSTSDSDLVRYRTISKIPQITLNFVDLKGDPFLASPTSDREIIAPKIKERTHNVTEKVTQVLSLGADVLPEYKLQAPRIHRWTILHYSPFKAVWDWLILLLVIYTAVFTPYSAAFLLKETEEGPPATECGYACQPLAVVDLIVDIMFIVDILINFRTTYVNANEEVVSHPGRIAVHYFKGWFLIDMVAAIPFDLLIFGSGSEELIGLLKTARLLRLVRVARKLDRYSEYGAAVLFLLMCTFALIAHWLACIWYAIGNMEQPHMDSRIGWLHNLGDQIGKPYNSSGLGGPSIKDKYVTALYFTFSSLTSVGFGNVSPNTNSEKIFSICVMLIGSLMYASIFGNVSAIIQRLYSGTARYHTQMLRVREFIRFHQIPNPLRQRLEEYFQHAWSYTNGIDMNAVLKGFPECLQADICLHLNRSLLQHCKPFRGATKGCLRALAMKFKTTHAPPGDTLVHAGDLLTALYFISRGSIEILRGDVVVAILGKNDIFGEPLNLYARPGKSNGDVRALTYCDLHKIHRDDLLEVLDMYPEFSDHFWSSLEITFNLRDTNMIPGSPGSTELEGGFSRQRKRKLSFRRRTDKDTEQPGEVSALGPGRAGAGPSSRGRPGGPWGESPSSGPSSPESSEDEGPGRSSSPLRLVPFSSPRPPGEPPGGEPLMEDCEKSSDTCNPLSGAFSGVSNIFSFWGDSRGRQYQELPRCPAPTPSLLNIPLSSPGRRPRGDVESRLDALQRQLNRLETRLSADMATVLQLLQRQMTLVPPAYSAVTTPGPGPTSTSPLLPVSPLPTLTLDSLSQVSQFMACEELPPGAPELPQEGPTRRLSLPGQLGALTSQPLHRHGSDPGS
For `C/C(=N\NC(=O)C1CCCC1)c1ccc(Cl)c(Cl)c1`, the “hERG current change (%, negative = inhibition) at 10uM” value is given as 13.7%.
For `O=C(NCCc1ccc(Cl)cc1)c1cc(-c2ccncc2)nc2ccccc12` the value was 4.23%; for `COc1cc(C)ccc1OCCOCCOc1ccc(C)cc1[N+](=O)[O-]`, -36.1%; for `CCc1c(C)c2cc(Cl)c(O)c(CN(CC)CC)c2oc1=O`, 0.288%.
The figure for `CCc1cccc(NS(=O)(=O)c2c(C)[nH]c(=O)[nH]c2=O)c1` is 20.8%.
The figure for `CCC(=O)c1c[nH]c(C(=O)NCCCn2ccnc2)c1` is 9.18%; for `Cc1cc(NS(=O)(=O)c2ccc(NC(=O)CSc3nc4ncc(Br)cc4[nH]3)cc2)nc(C)n1` it is 20.8%; for `COc1cccc(NC(=O)c2ccccc2N2C(=O)C3C4C=CC(C4)C3C2=O)c1` (centres unmarked) it is -1.23%.
Regarding `Cc1cccc(C)c1NC(=O)/C(C#N)=C/c1ccsc1`, the “hERG current change (%, negative = inhibition) at 10uM” value was found to be -13.2%.
For `COc1cc(/C=C(/C(=O)c2cccs2)c2nc3ccccc3[nH]2)cc(OC)c1O` the value was -56.1%; for `COCc1cc(C)nc(SCC(=O)c2ccc(O)c(O)c2)c1C#N`, 6.86%.
Consider `C/C=C\C=C\C(=O)N1CC2(CC(c3cccc(NC(=O)COc4ccc(Cl)cc4)c3)=NO2)C[C@H]1C(N)=O` (some centres unmarked), for which the “hERG current change (%, negative = inhibition) at 10uM” value is listed as -76.9%.
The figure for `O=C(Nc1ccccc1)OCCOc1ccccc1` is -17.8%.
The figure for `Cc1onc(-c2ccccc2)c1C(=O)N/N=C/c1ccc(O)c([N+](=O)[O-])c1` is 9.34%; for `COc1ccc(CC(=O)N2N=C(C)CC2(O)c2cccnc2)cc1OC` (centres unmarked) it is -17%.
`CC(=O)Nc1ccc(S(=O)(=O)N2CCN(c3nc(NC4CCCC4)c4ccccc4n3)CC2)cc1`: the “hERG current change (%, negative = inhibition) at 10uM” value is given as -75.8%.
As to `CCOC(=O)c1cccc(NC(=O)/C(=C\c2ccccc2)NC(=O)c2ccccc2Cl)c1`, the “hERG current change (%, negative = inhibition) at 10uM” value is reported as 3.62%.
For the compound `CN(Cc1nc(-c2ccncc2)no1)S(=O)(=O)c1ccc(Br)cc1`, the “hERG current change (%, negative = inhibition) at 10uM” value is on record as -58.1%.
The figure for `COCCOc1cc(N)c(Cl)cc1Cl` is 15.5%.
For the compound `O=C(Nc1cccc(Cl)c1Cl)c1snnc1-c1ccccc1`, the “hERG current change (%, negative = inhibition) at 10uM” value was 7.74%.
The figure for `O=C1N(Cc2cccnc2)C[C@@H]2C[C@@H](c3cccc(OCc4ccccc4)c3)N3CCC[C@@]123` is -63.6%; for `CC12CN3CC(C)(CN(C1)C3c1cccnc1)C2=O` (centres unmarked) it is -0.24%; for `Cc1ccc(C(=O)N2CCC(C)CC2)cc1C` it is 8.09%.
Consider `O=C(NC(=S)Nc1ccc2nc[nH]c2c1)c1ccccc1`, for which the “hERG current change (%, negative = inhibition) at 10uM” value amounted to 12.4%.
Turning to `S=C(NCC1CCCO1)Nc1ccccc1` (centres unmarked), the “hERG current change (%, negative = inhibition) at 10uM” value was 25.5%.
The figure for `Cc1ccc(S(=O)(=O)c2nc(-c3cccs3)oc2NCCCN(C)C)cc1` is -67.8%; for `CC1CCC(NC(=O)CSc2nnnn2C)CC1` (centres unmarked) it is 6.96%.
Turning to `O=C(O)c1ccccc1NC(=O)N1C[C@H]2C[C@@H](C1)c1cccc(=O)n1C2`, the “hERG current change (%, negative = inhibition) at 10uM” value is on record as 3.86%.
For `Cc1ccc(CNC(=O)CSc2nc(N3CCCCC3)nc(N3CCCCC3)n2)cc1` the value was 7.64%; for `COc1cc(OC)c(NC(=O)CS(=O)(=O)Cc2nc(-c3ccc(C)cc3)oc2C)cc1Cl`, 11.5%; for `COc1ccccc1C1CCN(c2cc(O)ccc2[N+](=O)[O-])CC1`, 4.65%.
`Cc1cc(C)n2nc(N)c(N=Nc3ccccc3)c2n1`: the “hERG current change (%, negative = inhibition) at 10uM” value is on record as -3.32%.
For `O=C(/C=C/c1cccc([N+](=O)[O-])c1)N1CCN(C(=O)c2ccco2)CC1` the value was -64.8%; for `COc1cc(CN2CCCC(N3CCN(c4ccccc4C)CC3)C2)ccc1O` (centres unmarked), -27%.
Turning to `O=C(O)c1ccc(CSc2nnc(-c3ccco3)o2)cc1`, the “hERG current change (%, negative = inhibition) at 10uM” value is on record as 2.07%.
The figure for `COc1cc(NC(=O)CC(C)n2ccnc2)cc(OC)c1` (centres unmarked) is 10.7%; for `COc1ccc(NC(C)=O)cc1NC(=O)CN1CCN(CC(=O)Nc2ccccc2Cl)CC1` it is -53.3%.
For `CCOc1ccc(NC(=S)NC(=O)Cc2ccccc2)cc1` the value was 25.5%.
As for `COc1cc2c(cc1OC)CN(C(=O)c1cc(C3CC3)nn1-c1ccccc1)CC2`, the “hERG current change (%, negative = inhibition) at 10uM” value is reported as -56.2%.
Consider `CC(C)CCN1CCN(Cc2cccc3nonc23)CC1CCO` (centres unmarked), for which the “hERG current change (%, negative = inhibition) at 10uM” value is -16.7%.
For `CCCNC(=O)N(CCOC)CC1CCCN(C2Cc3ccccc3C2)C1` (centres unmarked) the value was -47.8%.
In the case of `S=c1nccc(-c2ccc(Cl)cc2)[nH]1`, the “hERG current change (%, negative = inhibition) at 10uM” value was 15.4%.
As for `Cc1ccc(NC(=O)COC(=O)c2ccc(F)cc2Cl)c(Br)c1`, the “hERG current change (%, negative = inhibition) at 10uM” value is 14.1%.
The figure for `CC(C)NCC(=O)Nc1c2c(nc3ccccc13)CCC2.O=C(O)C(=O)O` is 6.26%; for `OC(CN1CC=C(c2ccccc2)CC1)c1ccccc1` (centres unmarked) it is -33%; for `O=C(O)c1cnc(-c2ccccc2)nc1Sc1ccccc1` it is 14.2%.
Turning to `COCCCN1CCN(c2nnc3n2-c2sc(Br)cc2C(c2ccccc2Cl)=NC3)CC1.CS(=O)(=O)O`, the “hERG current change (%, negative = inhibition) at 10uM” value was -47.7%.
For the compound `O=C(CCc1nc2ccccc2[nH]1)NCc1ccc2c(c1)OCO2`, the “hERG current change (%, negative = inhibition) at 10uM” value is recorded as -38.1%.
As for `CC1=C(C)CC(C(=O)Nc2nccs2)C(C(=O)O)C1` (centres unmarked), the “hERG current change (%, negative = inhibition) at 10uM” value was found to be 28.7%.
As to `C=CCn1c(-c2cccc(OC)c2OC)n[nH]c1=S`, the “hERG current change (%, negative = inhibition) at 10uM” value is reported as -24.3%.
For `O=C(N/N=C\c1ccc(Cl)s1)c1ccc(Cn2cccn2)o1` the value was -57.2%; for `CN1CCN(C(=O)Nc2ccccc2)CC1.O=C(O)C(=O)O`, 23.2%; for `COc1ccc(C(=O)Nc2ccc(N3CCN(C)CC3)cc2)cc1OC`, -11.9%.

The record behind these values is article PMC4336329 (PLoS ONE, 2015).
